Screening results deposited in PubChem BioAssay by several laboratories.
Autofluor counter = compound fluorescence in toxin protease inhibitor counterscreen. compound autofluorescence counterscreen, microsphere flow cytometry; active compounds read high. 3.1% of 360,000 active. fluorescence intensity (test concentration not listed); in the data active = fluorescence intensity above about 16000; inconclusive = no clear call, values can overlap the other calls
Anthrax LF inh2 = anthrax lethal factor protease inhibition; multiplex microsphere protease cleavage assay, LF; inhibition, % at 10 µM; P15917; AID 588501; 0.12% of 360,000 active; also: plate controls were buffer without enzyme for full effect and enzyme alone for no effect
Target sequence (P15917 whole entry, looked up): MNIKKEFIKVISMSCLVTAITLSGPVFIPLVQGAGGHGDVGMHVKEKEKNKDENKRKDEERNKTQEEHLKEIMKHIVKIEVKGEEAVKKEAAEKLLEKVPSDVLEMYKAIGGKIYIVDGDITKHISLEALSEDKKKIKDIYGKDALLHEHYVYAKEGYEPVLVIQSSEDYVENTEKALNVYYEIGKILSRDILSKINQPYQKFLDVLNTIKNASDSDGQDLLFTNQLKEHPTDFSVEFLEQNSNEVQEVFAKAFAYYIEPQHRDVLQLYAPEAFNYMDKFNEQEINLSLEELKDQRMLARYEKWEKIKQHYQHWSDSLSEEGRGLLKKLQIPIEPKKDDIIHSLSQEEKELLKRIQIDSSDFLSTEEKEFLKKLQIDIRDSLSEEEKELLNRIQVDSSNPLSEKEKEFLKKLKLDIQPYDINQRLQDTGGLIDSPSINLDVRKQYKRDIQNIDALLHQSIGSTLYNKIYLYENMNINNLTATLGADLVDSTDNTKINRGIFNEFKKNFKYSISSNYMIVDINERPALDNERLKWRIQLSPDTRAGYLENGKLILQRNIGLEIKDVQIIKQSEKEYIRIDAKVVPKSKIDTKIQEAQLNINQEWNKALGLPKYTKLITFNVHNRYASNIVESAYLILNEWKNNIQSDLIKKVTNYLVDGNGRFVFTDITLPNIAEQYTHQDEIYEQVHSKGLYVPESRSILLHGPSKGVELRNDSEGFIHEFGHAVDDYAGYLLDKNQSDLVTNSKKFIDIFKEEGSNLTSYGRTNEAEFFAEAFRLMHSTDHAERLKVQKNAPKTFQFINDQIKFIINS
Vc quorum ag = quorum light induction in luxS cqsA deficient V. cholerae; V. cholerae BH1578 lux reporter, luminescence, 6 h; activation, % at 18.7 µM; 0.16% of 350,000 active; in the data active = activation mostly above about 9.7%, no sharp cut-off; inconclusive = no clear call, values can overlap the other calls; inactive = mostly below about 3.7%
BoNT-F LC inh = blocks Botulinum neurotoxin F light chain protease | 0.22% of 360,000 active | Multiplex microsphere protease cleavage assay, flow cytometry | inhibition, % at 10 µM; in the data active = inhibition above about 35%, passing the limit was not always enough; inconclusive = no clear call, values can overlap the other calls; also: plate controls were buffer without enzyme for full effect and enzyme alone for no effect
BJeLR viability = BJeLR cell viability loss; AID 1554; 0.17% of 300,000 active; inhibition, % (concentration not given with the values); BJeLR (HRASV12) viability, CellTiter-Glo ATP luminescence, 48 h; in the data active = inhibition above about 50%; inconclusive = no clear call, values can overlap the other calls
BoNT A protease = BoNT A light chain protease inhibition. multiplex microsphere protease substrate cleavage, flow cytometry. inhibition, % at 10 µM. 0.17% of 360,000 active. AID 588499; also: plate controls were buffer without enzyme for full effect and enzyme alone for no effect
Numbers without * were called inactive; i = inactive; ? = inconclusive; · = no result given. Most compounds without a hit are left out; they make up all but 3.7% or so of the library. Rule as the data show it, unless noted: active = inhibition above about 30%; inconclusive = no clear call, values can overlap the other calls; inactive = below that.

SMILES	Autofluor counter	Anthrax LF inh2	Vc quorum ag	BoNT-F LC inh	BJeLR viability	BoNT A protease
C[C@@H]1CCCN1[C@H]1CS(=O)(=O)N[C@@H]1COCc1ccccc1	6224	-2	·	6	·	0
CC(C)NC(=O)Nc1nnc([C@H]2C[C@H](O)[C@@H](CO)O2)s1	3663	2	-1	2	·	0
CCOC1=C2[C@@H](CN(S(=O)(=O)c3ccc(C)cc3)[C@H]2c2cccc3ccccc23)[C@H]2C(=O)NC(=O)[C@H]2C1	5931	-3	·	1	·	0
N#Cc1nc(-c2cccs2)oc1N1CCN(c2ccccc2)CC1	20556*	-3	-2	-5	2	-3
Nc1nc2c(ncn2[C@@H]2O[C@H](CNC(=O)[C@H](N)Cc3ccccc3)[C@@H](O)[C@H]2O)c(=O)[nH]1	5800	1	·	-2	·	-1
CN(C(=O)c1cc2c(cc1Br)OCO2)c1cccc2ccccc12	2837	-4	-3	0	·	0
C=CCn1c(O)c(C(CC)=Nc2ccc(N(CC)CC)cc2)c(=O)[nH]c1=O	21974*	-3	i	1	8	1
COc1cccc(-n2nc(C(=O)N3CC(C)CC(C)C3)c3ccccc3c2=O)c1 (stereo not drawn)	20358*	-8	0	8	·	6
Clc1ccccc1-c1nnc2sc(-c3ccccn3)nn12	21229*	-2	-1	2	-8	?
CCC(=Nc1ccc2c(c1)CCC2)c1c(O)n(C2CCCCC2)c(=O)[nH]c1=O	22000*	0	i	0	4	?
COc1cc(/C=C(/C#N)C(=O)NCCc2c[nH]c3ccccc23)ccc1OCc1ccccc1F	23745*	1	1	-1	9	-1
Cc1cccnc1C(NC(=O)C1CCN(Cc2ccc(Oc3ccccc3)cc2)CC1)c1ccc(F)cc1 (stereo not drawn)	3339	-9	0	-6	·	0
CCCCCCN1CCN(C2CN(C3CCCCC3)S(=O)(=O)C2)CC1 (stereo not drawn)	5989	6	·	7	·	2
O=C(c1ccccc1)N1CCCC(C(=O)N2CCCCC2)C1 (stereo not drawn)	4798	0	2	6	10	1
O=C(CCCC(=O)OCC(Cl)=C(Cl)Cl)Nc1cccc(F)c1	22287*	-3	3	0	-1	1
Cc1cc(NC(=O)c2noc3c2CCCCC3)no1	9941	-2	i	-7	-1	-1
Cc1ccc(OCC(=O)N(C)CCc2ccccn2)cc1	24016*	-2	0	1	-2	?
CC(C)N1CCC(C)(C(=O)Nc2ccccc2Oc2ccccc2)C1 (stereo not drawn)	3593	-7	i	-5	·	0
Cc1cc(Br)c2c(c1)/C(=C/C(=O)c1cccs1)C(=O)N2	5134	-2	0	-1	3	-1
O=C(/C=C/[C@H]1O[C@@H](n2ccc(=O)[nH]c2=O)[C@H](O)[C@@H]1O)NCc1ccco1	6141	-7	·	7	·	-1
CCCCNC(=S)N(C)/N=C/c1c(C)[nH]c2ccccc12	5277	5	0	-29	-6	32*
CC(=O)N(C1=C(N2CCOCC2)C(=O)c2ccccc2C1=O)c1ccc(C(=O)O)cc1	5953	-6	1	-10	-15	0
C=CCN1C(=O)C(C(C)CC)NC1=S (stereo not drawn)	18817*	-5	2	8	·	?
CCCCNC(=O)C1(C)CCN1C(=O)c1cc(F)ccc1C (stereo not drawn)	3959	-3	0	1	·	0
COC(=O)c1c(NC(=O)CSc2nnnn2-c2ccccc2)sc2c1CCC(C(C)(C)C)C2 (stereo not drawn)	23374*	-2	i	-1	12	-2
SMILES	Autofluor counter	Anthrax LF inh2	Vc quorum ag	BoNT-F LC inh	BJeLR viability	BoNT A protease
COc1ccc(NC(=O)c2ccc(-n3cccn3)nc2)c(OC)c1	22774*	-6	-3	-6	-5	-3
COc1ccc(C(=O)NCc2ccc(N3CCN(C(=O)OC(C)(C)C)CC3)cc2)cc1	22812*	-2	i	-5	3	-2
CCOC(=O)c1cnn(CCOC(=O)C2CC2)c1NC(=O)C1CC1	20293*	-2	-1	-2	0	1
CCCC(C)(C)C(=O)N1CCC1(C)C(=O)Nc1ccc2c(c1)OCCO2 (stereo not drawn)	3350	1	-1	2	·	0
COc1cccc2cc(/C(=N/O)c3ccc(Br)cc3)oc12	3510	-1	i	-2	3	0
C/C(=N\Nc1ccc2nncn2n1)c1ccccn1	·	·	0	·	62*	·
CCOc1ccc(C2=Nn3c(nnc3-c3ccccc3OC)SC2)cc1	22729*	0	-2	1	50	1
O=C(OCC(O)C1OC(c2ccccc2)OC(COC(=O)c2ccccc2)C1O)c1ccccc1 (stereo not drawn)	6047	-8	·	-2	·	0
COc1cc(/C=C2\SC(=S)N(NS(=O)(=O)c3ccccc3)C2=O)cc(OC)c1OC	4472	-18	-3	-15	-4	-1
O=S(=O)(/C(=C/c1ccc(C(F)(F)F)cc1)c1nc2ccccc2[nH]1)c1ccccc1	2584	-1	i	16	68*	1
CCc1cccc(OCC(=O)Nc2ccccc2N2CCCC2)c1	6028	0	i	-7	-7	4
Cc1nc(C)c(C(=O)Nc2ccccc2-c2ccccc2)o1	23592*	-1	0	1	-13	0
O=C(CN1C(=O)/C(=C\C=C\c2ccccc2)SC1=S)Nc1ccc(F)cc1	2623	18	0	18	-34	34*
CCCCCCc1nc2nc(Cl)c(Cl)nc2[nH]1	3746	-8	i	-13	·	0
Brc1ccc2nc(C3CCCCC3)c(Cc3ccsc3)n2c1	5853	-2	·	-33	·	10
CSc1ccc(COC(=O)c2cc([N+](=O)[O-])ccc2N2CCOCC2)cc1	5358	1	-2	-3	56*	3
CCN(CC)S(=O)(=O)c1ccc(S(=O)(=O)NCc2cccs2)cc1	3642	-1	0	0	-3	-2
Nc1nccc(NCCSCc2ccccc2)n1	3513	4	i	-6	·	0
COc1ccc(C(=O)NC(CC(C)C)C(=O)O)cc1OC (stereo not drawn)	20991*	-3	i	-4	-2	?
O=C(CNC(=O)C(c1ccccc1)c1ccccc1)N/N=C/c1cccnc1	5615	0	-1	-1	14	0
COc1ccc(OC)c(C2C(C#N)=C(N)Oc3c2c(C)nn3-c2cccc(Cl)c2)c1 (stereo not drawn)	20225*	0	i	4	0	?
COc1cc(CN2CCN(c3cccc(Cl)c3)CC2)cc(OC)c1OC	25470*	-2	0	-7	5	-6
CCCCNC(=O)c1sc2ncnc(N3CCc4ccccc4C3)c2c1C	10137	-3	-1	-4	5	0
CCc1cccc(C)c1NC(=S)NCc1ccc2c(c1)cc(C)n2C	1803	-101	0	-141	-7	57*
